Laboratory results from PubChem BioAssay (NCI).
Where “and” joins values, the source holds several entries; their conditions need not be identical. Equal entries are not always repeated. This is part of a sample that, as a whole, favours compounds with a hit. Of some 83,000 tested, about 20% had one in any assay.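 Testing used 96-well plates and a 48-hour single-concentration exposure. Example: -40 means 40% of the starting cells died.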 A number with no mark means an inactive call. Calls of active or inactive are those of the source. How the source made its calls: active means growth percent below 10; inactive means the rest.

How the values were obtained:
Test in all cases: NCI-60 one-dose screen, 48 h (100 = growth as untreated, 0 = no growth, -100 = all killed)
Conditions in all cases: 10 µM unless noted
HCT-15 colon = tested on: HCT-15 colon
HT29 colon = tested on: HT29 colon
SNB-75 CNS = tested on: SNB-75 CNS
SNB-19 CNS = tested on: SNB-19 CNS
U251 CNS = tested on: U251 CNS
PC-3 prostate = tested on: PC-3 prostate
SK-MEL-5 melanoma = tested on: SK-MEL-5 melanoma
UACC-62 melanoma = tested on: UACC-62 melanoma
LOX IMVI melanoma = tested on: LOX IMVI melanoma
SK-MEL-28 melanoma = tested on: SK-MEL-28 melanoma

Structure (SMILES) | growth (HCT-15 colon) | growth (HT29 colon) | growth (SNB-75 CNS) | growth (SNB-19 CNS) | growth (U251 CNS) | growth (PC-3 prostate) | growth (SK-MEL-5 melanoma) | growth (UACC-62 melanoma) | growth (LOX IMVI melanoma) | growth (SK-MEL-28 melanoma)
O=C1/C(=C/c2cn(-c3ccccc3)nc2-c2ccccc2)SC(=S)N1c1ccc(Cl)cc1 | 73% | 99.1% | 90.4% | 71.9% | 57.2% | 56.8% | 78.5% | 57.5% | 63.3% | 73.5%
Cc1ccc2c(c1)C(C)Cc1c(ncnc1-n1cnc3cc(C)ccc31)N2C (stereo not given) | 12.3% | -10.3% (active) | 60.3% | 37.8% | 6.82% (active) | 24.5% | -24.2% (active) | 30.6% | 25.7% | 53.1%
COc1ccc2c(O)c(/C=C3\N=Nc4nc(C)ccc43)oc2c1CC1CCNCC1 | 93.3% | 31.6% | 25.2% | 57.5% | 21.4% | 69.2% | 81.1% | -26.3% (active) | 5.08% (active) | -68.4% (active)
CCn1cc(C(=O)NN=C2CCCC2)c(=O)c2ccc(C)nc21 | 96.6% | 96.9% | 86.1% | 96.6% | 96.5% | 85.6% | 92.8% | 78.6% | 98.1% | 90.9%
COC(=O)N/N=C/c1c[n+]([O-])c2ccccc2[n+]1[O-] | 106% | 106% | 100% | 104% | 96.6% | 86% | 114% | 101% | 97.7% | 105%
CON1CCC[C@]2(C)[C@H]3CC[C@@H]4[C@H]5[C@@H](O)C(C)(C)CC[C@]5(CO)CC[C@@]4(C)[C@]3(C)CC[C@H]2C1(C)C | 106% | 91.2% | 98.7% | 100% | 90% | 59.6% | 102% | 96% | 87.7% | 107%
COc1ccc(-c2cc(=O)c3c(O)cc(O)cc3o2)cc1 | 103% and 100% | 110% and 109% | 99.1% and 118% | 105% and 83.4% | 92.9% and 84% | 94.9% and 83.8% | 104% and 92.7% | 104% and 96.9% | 82.8% and 91.6% | 113% and 111%
CCN(C(=O)N1CCN(c2cc3c(cc2F)c(=O)c(C(=O)O)cn3C2CC2)CC1)c1nc(-c2ccccc2)cs1 | 9.62% (active) | 10.9% | 31.3% | 22.5% | 20.7% | 11.5% | 11.7% | 13.1% | -11.1% (active) | 41.8%
C#CCOCC1CN(C)C(=O)O1 (stereo not given) | 98.1% | 99.5% | 98.5% | 107% | 103% | 109% | 114% | 112% | 105% | 110%
O=C(CCN1CCOCC1)Nc1cccc(-n2cc(-c3ccncc3)c(-c3ccc(Cl)c(O)c3)n2)c1 | 28.5% | -7.51% (active) | -1.7% (active) | 48.8% | 27.7% | 11.4% | 20.3% | 43.1% | 23.1% | 49.6%
COc1ccc(/C(C)=C(\c2ccc(OCCN3CCCCCC3)cc2)c2ccc(OC(=O)C3CCCCC3)cc2)cc1 | -76.7% (active) | -71% (active) | -11.1% (active) | 3.58% (active) | -84.9% (active) | -49.8% (active) | -99.7% (active) | -73.7% (active) | -93.5% (active) | -84.5% (active)
CCOC(=O)c1c(-c2ccc(OC)cc2)c(C#N)c2c(C#N)c(N)nn2c1N | 22.6% | 6.58% (active) | 43.4% | 31.2% | 15.8% | 40% | 19.3% | 13.1% | 28.3% | 44.8%
Cc1nn(-c2nc(-c3cc4ccccc4oc3=O)cs2)c(C)c1N=Nc1ccccc1 | 106% | 103% | 89.4% | 101% | 88.8% | 106% | 101% | 86.6% | 96.7% | 108%
CCCCCCCCCCCCCCCC(=O)O[C@@H]1[C@@H](O)[C@@H](O)C([C@H](NC(=O)[C@@H]2C[C@@H](CCC)CN2C)[C@H](C)Cl)O[C@@H]1SC (stereo not given in full) | 99.9% | 111% | 96.2% | 101% | 102% | 97.6% | 99.9% | 104% | 105% | 112%
O=S(=O)(O)c1ccc(N=Nc2ccc(N=Nc3cccc4ccccc34)c(S(=O)(=O)O)c2)cc1 | 114% | 105% | 89.7% | 110% | 102% | 84.5% | 86.4% | 98.4% | 94.1% | 110%
COc1ccc(/C=C/C(=O)c2cc3c(N)c(C(=O)Nc4ccccc4Cl)sc3nc2C)cc1 | 54.2% | 39.2% | -6.43% (active) | 44.7% | 31.7% | 59.2% | -56.1% (active) | -1.92% (active) | 48.2% | 42%
Cc1ccc(NC(=O)N/C(N)=N/c2nc(=O)c3ccccc3s2)cc1 | 104% | 103% | 83.1% | 93% | 99.7% | 101% | 93.4% | 83% | 104% | 102%
C=C(CNCCc1ccc(O)cc1)[C@@H]1CC[C@]2(CO)CC[C@]3(C)[C@H](CC[C@@H]4[C@@]5(C)CCC(NCCc6ccc(O)cc6)C(C)(C)[C@@H]5CC[C@]43C)[C@@H]12 (stereo not given in full) | -86.9% (active) | -87.7% (active) | -87.3% (active) | -85.4% (active) | -88.4% (active) | -75.6% (active) | -93.5% (active) | -88% (active) | -86.3% (active) | -87.6% (active)
COc1cc(NS(=O)(=O)C(C)C)cc(-c2cc(-c3ccc(N4CCNCC4)cc3)cnc2N)c1 | 112% | 31.9% | 53.7% | 94.2% | 77.1% | 72% | 102% | 110% | 67.3% | 107%
Nc1nc(N)c2c(n1)NC(c1cccc(Nc3ccnc4cc(C(F)(F)F)ccc34)c1)CC(c1ccc(F)cc1)=N2 (stereo not given) | 21.3% | 12.5% | 47.1% | 61.3% | 33.6% | 34.4% | 30.4% | 71.4% | 40.5% | 79.2%
Cc1ccc(-c2nc3nc(-c4ccccc4)nc(N4CCN(S(=O)(=O)c5ccccc5)CC4)c3o2)cc1 | 103% | 97.7% | -17.2% (active) | 32.9% | 78.9% | 96.4% | 95% | 101% | 96.7% | 106%
O=C(/C=C/c1ccc(Cl)s1)c1ccc(Cl)s1 | 88.2% and 90.7% | 74.5% and 94% | 106% and 102% | 94.6% and 99.5% | 92.8% and 93.3% | 92.6% and 105% | 96% and 96.6% | 94.7% and 99.6% | 78.8% and 87.8% | 103% and 112%
COc1ccc(N2CCN(S(=O)(=O)c3oc(-c4ccccc4)nc3C#N)CC2)cc1 | 9.51% (active) | 50.6% | 93.4% | 92.2% | 88.2% | 92% | 81.2% | 85.5% | 4.64% (active) | 98.6%
